Shown are actives, neighbours in structure and some others; about 12% of the full set was active somewhere.
Shiga inhibitor: A qHTS for Small Molecule Inhibitors of Shiga Toxin | Vero cells, Shiga toxin protein synthesis inhibition reporter | actives 9.2% (n = 290,000) | inhibition, % at 38.7 µM; in the data active means inhibition mostly above about 28%, no sharp cut-off; inactive means mostly below about 43%; further: 0% is about no effect
SARS PLP yeast: qHTS of Yeast-based Assay for SARS-CoV PLP. S. cerevisiae expressing SARS-CoV PLpro, growth rescue. Potency, µM (highest dose often 32.9 µM), for the others: top-dose activity, positive = growth rescue, hits mostly activators. actives 0.19% (n = 330,000); further: potency means the concentration at half of the fitted maximal effect; 0% is about no effect; nearly all actives have a fitted effect of over 55% in size
NS1 inh: qHTS Assay for Inhibitors of Influenza NS1 Protein Function | AID 2326, 2010 | Potency, µM (top dose mostly 46.1 µM), inactives show at the top dose activity, positive = more growth | actives 0.4% (n = 270,000); further: potency means the concentration at half of the fitted maximal effect; actives are rising curves; nearly all actives have a fitted effect of over 50% in size
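Growth recovery, yeast-based: influenza A NS1 expressed in S. cerevisiae causes slow growth, and suppressors are detected by OD600. The parent strain without NS1 is used as positive control.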
CHX counter: Cycloheximide Counterscreen for Small Molecule Inhibitors of Shiga Toxin. AID 2314, 2010. max response, %. actives 12% (n = 300,000). cell reporter, cycloheximide protein synthesis inhibition counterscreen; in the data active means max response mostly above about 13%, no sharp cut-off; inactive means mostly below about 14%; further: read at 38.3 µM for the half of the compounds with a filed dose; 0% is about no effect
An asterisk follows results filed as active; ? = inconclusive; . = no result given. Unless noted, the call rests on the fitted dose curve.

SMILES | Shiga inhibitor | SARS PLP yeast | NS1 inh | CHX counter
CO[C@@H]1/C=C\O[C@@]2(C)Oc3c(C)c(O)c4c(c3C2=O)C(=N[C@H]2CC[C@H](O)O[C@@H]2C)C=C(NC(=O)/C(C)=C\C(=O)[C@@H]2C[C@@H]2[C@@H](O)[C@H](C)[C@@H](O)[C@H](C)[C@H](OC(C)=O)[C@@H]1C)C4=O | . | . | 4% | .
O=C(Nc1cccc([N+](=O)[O-])c1)c1cnccn1 | -38 | 5% | ? | 2
Cc1ccc(S(=O)(=O)N2CCC(C(=O)OCC(=O)N3CCC(C)CC3)CC2)cc1C | . | 5% | . | .
CCOC(=O)c1nnc(-c2ccccc2)o1 | -4 | -3% | -6% | -3
O=C(COc1ccccc1Cl)NC(=S)Nc1ccccc1N1CCCC1 | 24 | -3% | 13% | 2
Cc1ccc(-c2nn(-c3ccccc3)cc2C(N)=O)o1 | -4 | -2% | -1% | 12
O=[N+]([O-])c1ccccc1/C=C\C=N\N1CCN(c2ccccc2)CC1 | 56 | -2% | . | 25*
COc1ccc2c(c1)oc(=O)c1cc(OC)ccc12 | 52* | -1% | -4% | 26*
CN(C)c1nc(-c2ccccc2)ns1 | 130* | -4% | 0% | 33*
N/C(Cc1nc2ccccc2s1)=N\O | 108* | -1% | 0% | 31*
Cn1cccc1CC(=O)N/N=C/c1ccc(Cl)cc1 | 26* | -3% | 2% | 16*
COC(=O)[C@@H]1CCCN1Cc1c(C(=O)N2CCCCC2)nc2c(C)cccn12 | -17 | -1% | 4% | -3
Cc1ccccc1NC(=O)c1ccc(NS(=O)(=O)c2cc(C(C)(C)C)cc(C)c2C)cc1 | -6 | 6% | -40% | -5
COc1ccccc1NC(=O)Nc1ccnn1C1CCN(C(=O)c2cscn2)CC1 | 29 | 1% | -13% | 32*
CCN1CCN(CCCNC(=O)C2CCCN(c3nc4c(C)cc(C)cc4s3)C2)CC1 (stereo unspecified) | 42* | -2% | -25% | 13*
c1ccc2c(c1)ccc1nnc(SCc3ccc4c(c3)OCCO4)n12 | 42* | 0% | -72% | 42*
Cc1cccc(C)c1OCc1cc(C(=O)N2CCC[C@H]2C(N)=O)no1 | 25 | -2% | -9% | 14
CCN1C(=O)N(S(=O)(=O)C(F)(F)F)[C@@H](c2ccccc2)C(C(=O)OC)=C1C | 12 | -10% | -1% | 0
CC1CCN(c2ccccc2NC(=O)c2ccc(Br)o2)CC1 | -18 | -2% | -36% | 0
COc1ccccc1NC(=O)N1CCCC1 | -13 | 0% | 7% | 9
Cn1cccc1-c1nc2ccccc2[nH]1 | 88* | -2% | -3% | 31*
COc1cc(/C=C/c2ccc3cccc(O)c3n2)ccc1O | 68* | -11% | -67% | 55*
CNC(C)C#Cc1ccc2sc3cccc(OC)c3c(=O)c2c1 (stereo unspecified) | 19* | -9% | 9% | 12*
O=C(CSC(=S)N1CCCC1)c1ccccc1 | 67* | -1% | 0% | 48*
C/C=C/c1ccc(O)c(OC)c1 | . | 1% | . | .
SMILES | Shiga inhibitor | SARS PLP yeast | NS1 inh | CHX counter
O=S(=O)(c1ccccc1)n1c(C(O)c2ccccn2)cc2ccccc21 (stereo unspecified) | 5 | 8% | 18% | -3
Cc1cc(C(=O)CN2C(=O)c3cccc(N)c3C2=O)c(C)n1Cc1cccs1 | 84* | 1% | 11% | 34*
CCCCNC(=O)CS(=O)Cc1nc(-c2cccc(Cl)c2)oc1C (stereo unspecified) | -23 | 3% | -12% | -12
Clc1cc2nc(-c3cccnc3Cl)[nH]c2cc1Cl | 105* | 1% | 0% | 29*
COc1ccccc1N(C)S(=O)(=O)c1ccc(C(=O)OC(C)C(=O)NCc2ccc3c(c2)OCO3)cc1 (stereo unspecified) | -3 | 0% | -15% | -3
CCCCSc1nc(NCc2ccco2)c2c3c(sc2n1)COC(C)(C)C3 | 70* | -10% | 14% | 44*
COCCNC(=O)C(=O)NCC1OCCN1S(=O)(=O)c1ccc(C)cc1 (stereo unspecified) | -28 | 6% | 13% | -2
CN(C)c1ccc(N=Nc2ccc(S(N)(=O)=O)cc2)cc1 | 89* | 2% | ? | 52*
O=c1c(O)c(-c2cccs2)oc2ccccc12 | 15 | -19% | -27% | 18*
O=C(Nc1ccc(Cl)cc1)N1CCN(c2ccccc2)CC1 | 24 | -25% | -15% | 20*
CN(C)/C=C/C(=O)c1cnc(-c2ccccc2)s1 | 104* | 2% | . | 52*
C=CC[C@H](CC(=O)NCCO)C(=O)N[C@@H](COC(=O)[C@@H](CC=C)CC(=O)OC(C)(C)C)Cc1c[nH]c2ccccc12 | . | 6% | . | .
Cc1nc(NS(=O)(=O)c2ccccc2)sc1NC(=O)Nc1ccc(Cl)cc1 | -17 | -1% | 9% | -2
O=C(Cc1c(F)cccc1Cl)Nc1cccnc1 | -15 | 1% | 2% | 3
Cc1cc(C)cc(C(=O)Nc2ccc(N3CCN(S(C)(=O)=O)CC3)cc2)c1 | 13 | 0% | -6% | -3
CC(=O)N/N=c1\sc2ccccc2n1C | 29 | 4% | . | 1
O=C(O)C1CCCCC1C(=O)NCCc1ccc(F)cc1 (stereo unspecified) | -4 | 0% | 4% | -2
O=C(C1CC(=O)N(c2ccc(Cl)cc2)C1)N1CCN(Cc2ccc3c(c2)OCO3)CC1 (stereo unspecified) | -12 | 0% | -5% | -3
CN(C)CCCN(C(=O)CCS(=O)(=O)c1ccccc1)c1nc2cc3c(cc2s1)OCO3 | 17 | 1% | -3% | 9.9*
Cc1ccccc1-c1cc(C(=O)NCC2CC2)nn1CC1CC(c2cccc([N+](=O)[O-])c2)=NO1 (stereo unspecified) | . | 2% | . | .
O=C(Nc1cccnc1)c1cc(-c2cc(Cl)ccc2O)n[nH]1 | 91* | 0% | 3% | 39*
O=C(c1ccc(-c2ccccc2)cc1)C1CCCN(Cc2ccncc2)C1 (stereo unspecified) | 53 | -2% | -2% | 48*
COc1ccc(OC)c(NC(=O)Cc2nn(C)c(=O)c3ccccc23)c1 | 13 | 16% | -5% | -4
Cc1cccc(C(=O)Nc2ccc(C(=O)N/N=C/c3ccc4c(c3)OCO4)cc2)c1 | -4 | -5% | 17% | -6
Cc1cc(C)nc(/N=C(\N)Nc2ccc(C(C)C)cc2)n1 | 23 | -2% | -4% | 14*
SMILES | Shiga inhibitor | SARS PLP yeast | NS1 inh | CHX counter
COc1cccc(C(=O)OCC(=O)N2CCC(Cc3ccccc3)CC2)c1OC | . | 0% | . | .
CN1CCN(c2ccc(NC(=O)c3ccco3)cc2Cl)CC1 | 55 | -2% | 1% | 47*
Brc1ccc(-n2cnc(-c3ccccc3)c2)cc1 | 60* | -2% | -55% | 51*
Cc1cccc(/C(N)=N/OC(=O)c2ccc(Cl)cc2Cl)c1 | 72* | -87% | -26% | 70*
COC(=O)[C@@H](NC(=O)CCc1nnc(-c2ccsc2)o1)C(C)C | 31 | 0% | -2% | 50*
CSc1nc(N)nc(SC2C=CCCC2)c1C#N (stereo unspecified) | 60 | 9% | 2% | 26*
CC(=O)Nc1cccc(NC(=S)Nc2cccc3ccccc23)c1 | 84* | -6% | 6% | 44*
Cc1cc(=O)oc(C)c1C(=O)NCc1ccco1 | 14 | 9% | 25% | -4
COCc1c(C(=O)NC(C)c2ccc(S(N)(=O)=O)cc2)oc2ccccc12 (stereo unspecified) | -8 | 3% | 8% | -4
CCSc1nnc(NC(=O)c2ccc(Br)s2)s1 | -27 | -4% | -19% | 10
COCc1ccc(-c2c(-c3ccsc3)oc(=O)c3cc(OC)c(OC)cc23)cc1 | . | 4% | . | .
N=c1oc2ccc(Br)cc2cc1C(=O)NCc1ccc(F)cc1 | 9 | -3% | -2% | 23*
COc1cc(Cl)ccc1OCc1cc(C(=O)N2CCCCCC2)no1 | 74* | -8% | -33% | 32*
O=Cc1cn(-c2ccccc2)nc1-c1ccncc1 | -3 | -2% | . | 5
